Results: PubChem BioAssay AID2550 (Johns Hopkins Ion Channel Center, 2010)
The whole screen tested about 310,000 compounds, of which about 380 (0.12%) were called active. The sample holds actives, similar compounds and a random draw of the others, so the mix is not that of the screen.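 The calls were made as follows: active = B-score of the integrated fluorescence ratio above library mean plus 3 SD, and starting fluorescence ratio within library mean plus 5 SD; inactive = the rest.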

These molecules were tested against Short transient receptor potential channel 6 (Mus musculus) (UniProt Q61143) (assay: mouse TRPC6 channel activators, primary screen, cell-based, HEK293, membrane potential dye (AID 2550;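 also: higher score means more depolarization so channel activation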)). Conditions: HEK293-TRPC6 membrane potential dye fluorescence, at 10 µM; stronger effect = higher value.
Sequence of Short transient receptor potential channel 6 (Mus musculus) (Q61143 whole entry, looked up): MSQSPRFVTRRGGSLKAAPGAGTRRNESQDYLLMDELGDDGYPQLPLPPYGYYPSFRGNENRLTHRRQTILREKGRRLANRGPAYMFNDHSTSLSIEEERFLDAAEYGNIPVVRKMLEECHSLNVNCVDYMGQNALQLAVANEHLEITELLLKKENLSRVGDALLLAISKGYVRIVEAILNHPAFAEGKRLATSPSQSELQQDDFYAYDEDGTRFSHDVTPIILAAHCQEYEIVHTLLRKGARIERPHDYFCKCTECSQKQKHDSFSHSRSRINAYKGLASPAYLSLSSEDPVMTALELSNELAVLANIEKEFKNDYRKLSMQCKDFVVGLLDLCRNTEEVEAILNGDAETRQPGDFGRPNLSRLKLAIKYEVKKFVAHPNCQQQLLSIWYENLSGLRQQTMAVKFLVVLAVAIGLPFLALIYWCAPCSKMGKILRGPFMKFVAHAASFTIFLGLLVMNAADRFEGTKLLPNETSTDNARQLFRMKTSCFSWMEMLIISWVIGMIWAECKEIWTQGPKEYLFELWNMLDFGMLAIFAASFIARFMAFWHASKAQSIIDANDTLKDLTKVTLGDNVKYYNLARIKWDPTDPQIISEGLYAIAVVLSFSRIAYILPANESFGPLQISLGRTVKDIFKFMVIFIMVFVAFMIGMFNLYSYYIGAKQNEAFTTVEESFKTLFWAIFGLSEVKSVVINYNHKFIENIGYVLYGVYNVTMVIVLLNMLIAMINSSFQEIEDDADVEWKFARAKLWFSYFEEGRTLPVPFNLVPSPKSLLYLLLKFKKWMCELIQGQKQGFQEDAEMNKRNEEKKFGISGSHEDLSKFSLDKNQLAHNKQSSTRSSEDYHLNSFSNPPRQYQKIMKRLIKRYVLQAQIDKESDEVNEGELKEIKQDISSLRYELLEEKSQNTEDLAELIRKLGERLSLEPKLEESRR

Row | Structure (SMILES) | B-score
1 | COc1ccc(-c2nnc(NC(=O)CS(=O)(=O)c3ccc(Cl)cc3)o2)c(OC)c1 | 13.4 (active)
2 | CCc1ccc2oc(=O)cc(CN3CCCCC3C)c2c1 (configuration not stated) | inactive
3 | COc1ccc(NC(=S)N2CCC(NC(=O)c3cccc(F)c3)CC2)cc1 | inactive
4 | CCC(C(=O)OCC(=O)Nc1ccccc1-c1ccccc1)c1ccccc1 (configuration not stated) | inactive
5 | CCOC(=O)CSC1=N/C(=C/c2ccc(-n3cncn3)cc2)C(=O)N1C(C)=O | inactive
6 | COc1cc(OC)c(C2=NOC(C(=O)Nc3c(C)n(C)n(-c4ccccc4)c3=O)C2)cc1Cl (configuration not stated) | inactive
7 | CC(=O)N/C(=C/c1ccc(Cl)cc1)C(=O)NCCc1c[nH]c2ccccc12 | inactive
8 | O=S(=O)(c1cccc(Cn2nnc(-c3ccc(F)cc3)n2)c1)N1CCOCC1 | inactive
9 | O=C(COc1ccc2ccc(=O)oc2c1)NCC(O)c1ccccc1 (configuration not stated) | inactive
10 | CCOCCCN1C(=O)C2C(C(=O)Nc3ccc(OCC)cc3)C3C=CC2(O3)C1C(=O)NC1CCCCC1 (configuration not stated) | inactive
11 | CCc1ccc(C(=O)NNC(=O)C2CCN(c3ncnc4sc(C)c(C)c34)CC2)cc1 | inactive
12 | O=C1/C(=C\c2ccsc2)NC(=S)N1c1ccccc1 | inactive
13 | [O-][n+]1onc2c1CCc1[nH]c(-c3ccccc3)nc1-2 | inactive
14 | Cc1ccc(NC(=O)c2sc3nc(N)c(C#N)cc3c2N)cc1 | inactive
15 | CCN(CC(=O)NCc1ccc(Cl)cc1)C(=O)CSc1ccccc1 | inactive
16 | CC(C)(C)NC(=O)C(=O)NCc1ccncc1 | inactive
17 | COc1cccc(OC)c1C(=O)Nc1c(C(=O)N2CCN(c3ccccn3)CC2)oc2ccccc12 | inactive
18 | Oc1ccc(CNc2ccccc2O)cc1 | inactive
19 | CCOC(=O)c1sc2nc(CSc3ccccc3)[nH]c(=O)c2c1C | inactive
20 | CC(=O)c1c(N2CCN(c3ccc(F)cc3)CC2)nc(=S)n(-c2ccccc2)c1C | inactive
21 | O=C(NCc1ccccc1)C(c1ccco1)N(C(=O)c1csnn1)c1ccccc1F (configuration not stated) | inactive
22 | C#CC(C)(C)NC(=O)c1cnc(-c2ccccc2)nc1-c1ccccc1 | inactive
23 | CC(=O)c1ccc(NC(=O)C(C)NCc2ccc(Cl)cc2)cc1 (configuration not stated) | inactive
24 | CC(C)Cc1oc(C(=O)O)cc1CN | inactive
25 | CC(C)(C)n1nnnc1C(c1ccccc1F)N1CCN(C(=O)c2ccco2)CC1 (configuration not stated) | inactive
26 | Cc1ccc(S(=O)(=O)/N=C(\CN2CCOCC2)N2CCOCC2)cc1 | inactive

Row | Structure (SMILES) | B-score
27 | CN1CCN(/N=C/c2ccc(C#N)cc2)CC1 | inactive
28 | Cc1cccc(NC(=O)Nc2ccc3c(c2)OCO3)n1 | inactive
29 | COc1cc(CNCCN(C)C)ccc1OCc1c(F)cccc1Cl | 12.5 (active)
30 | CCOc1ccc(-c2c(C)n([O-])c3c([n+]2=O)CCCC3)cc1 | inactive
31 | Cc1ccc(S(=O)(=O)c2nnn3c2nc(N2CCN(c4ccccn4)CC2)c2ccccc23)cc1 | inactive
32 | COc1ccccc1CN1CCNC(=O)C1CC(=O)N(C)CC1CCOCC1 (configuration not stated) | inactive
33 | COc1ccc2[nH]c(=O)c(CNc3ccc(C)c(C)c3)cc2c1 | inactive
34 | COc1ccc(NC(=O)CS(=O)(=O)c2ccccc2)cc1 | inactive
35 | O=C(NCCS(=O)(=O)NCc1ccc(Cl)cc1)c1ccccc1 | inactive
36 | Cc1ccc(-c2csc(NCCc3nc4cc(Cl)c(Cl)cc4n3CCOCCO)n2)cc1 | inactive
37 | Cc1cc(N2CCN(c3ccc(F)cc3)CC2)n2ncnc2n1 | inactive
38 | CCc1ccc(/C=N/NC(=O)c2nnn(-c3nonc3N)c2CN2CCc3ccccc32)cc1 | inactive
39 | Cc1ccc(N(CCC(=O)O)S(=O)(=O)c2cccc(C(F)(F)F)c2)cc1 | inactive
40 | Cc1cccc2[nH]c(CN(C)C(=O)C3CCC(=O)N(CCc4ccccc4)C3)nc12 (configuration not stated) | inactive
41 | COc1cc(/C=C2/SC(=S)N(Cc3ccccc3)C2=O)cc(OC)c1O | inactive
42 | CC(=O)Nc1ccc(NC(=O)COc2ccc(S(=O)(=O)NC(C)c3ccccc3)cc2)cc1 (configuration not stated) | inactive
43 | CC1CCCCC1NC(=O)CSc1nnc(-c2ccncc2)n1CCCN(C)C (configuration not stated) | inactive
44 | CCCCCCn1cc(C(=O)O)c(=O)c2cc(F)c(N3CCCCC3)cc21 | 12.2 (active)
45 | CCC(C(=O)OC)n1cnc2scc(-c3ccc(C)cc3)c2c1=O (configuration not stated) | inactive
46 | O=C1NC(=O)C(c2ccc(Cl)cc2)N1 (configuration not stated) | inactive
47 | Cc1cc(C)cc(C(=O)N(CCc2ccccc2)C2=CC3CCC(C2)N3C)c1 (configuration not stated) | inactive
48 | O=C(Nc1ccc(N2CCCC2=O)cc1)c1cncc(Br)c1 | inactive
49 | COc1ccc(-n2ncc3c2CC(C)(C)CC3NC(=O)CCc2c(C)noc2C)cc1 (configuration not stated) | inactive
50 | N#C/C(=C/c1ccc(N2CCCCC2)o1)C(=O)NCCc1c[nH]c2ccccc12 | 33.2 (active)
51 | CN(C)c1ccnc2sc(C(=O)c3ccccc3)c(N)c12 | inactive
52 | Cc1cccc(NC(=O)C(C)N2C(=O)C3C4CC(C(Br)C4Br)C3C2=O)c1 (configuration not stated) | inactive

Row | Structure (SMILES) | B-score
53 | O=C(O)CC(Cn1cnnn1)c1ccccc1 (configuration not stated) | inactive
54 | CCOc1ccc(NC(=O)C2CCN(C(=O)N3CCOc4ccccc43)CC2)cc1 | inactive
55 | Cc1nn(C)c(C)c1S(=O)(=O)N1CCC(CO)(Cc2ccc(Cl)cc2)CC1 | inactive
56 | CN(C)C(CNC(=O)c1ccc(S(=O)(=O)NCc2ccco2)cc1)c1ccccc1 (configuration not stated) | inactive
57 | COC(=O)CNc1nc(Cl)nc(N2CCC(C)CC2)n1 | inactive
58 | COC(=O)c1ccc(NC(=O)CSc2nnc(CNc3ccc(OC)cc3)n2C)cc1 | inactive
59 | Cc1ccc(CNC(=O)Cn2c(=O)c3sccc3n(Cc3cccc([N+](=O)[O-])c3)c2=O)cc1 | inactive
60 | CCn1cc(/C=C(\NC(=O)c2cc(OC)c(OC)c(OC)c2)C(=O)N2CCN(C)CC2)c2ccccc21 | inactive
61 | COc1ccc(S(=O)(=O)n2nc(C)c(S(=O)(=O)N3CCOCC3)c2C)cc1 | inactive
62 | CCCCN=C(N)/C(C(=O)OCC)=C(\O)c1ccc(OC)cc1 | inactive
63 | Cc1ccc(NC(=O)C2CCN(S(=O)(=O)c3ccc4c(c3)NC(=O)CO4)CC2)cc1C | inactive
64 | Cc1ccc(NC(=O)CN2C(=O)NC(C)(c3ccc(Cl)cc3)C2=O)c(Br)c1 (configuration not stated) | inactive
65 | COCCOC(=O)c1sc(=S)n(CCOC)c1N | inactive
66 | CN(C)c1ccc(/C=C2\NC(=S)N(Cc3ccccc3)C2=O)cc1 | 22.1 (active)
67 | FC(F)(F)c1cccc(-c2cc3ccccc3nc2N2CCCC2)c1 | inactive
68 | Cn1c(SCC(=O)Nc2ccc(Cl)cc2)nc(O)cc1=O | inactive
69 | COC(=O)c1ccc(NC(=O)CSc2nnc(-c3ccncc3)n2C)cc1 | 12.9 (active)
70 | COC(=O)[C@@H](Cc1ccccc1)NC(=O)NCCc1ccccc1 | inactive
71 | CCN(CC)C(=O)N1CCN(C(=O)c2ccc(C)cn2)CC1 | inactive
72 | COc1ccc(CC(NC(C)=O)C(=O)NC2CCN(C(=O)C3CC3)CC2)cc1OC (configuration not stated) | inactive
73 | COc1cccc(C2c3[nH]c4ccccc4c3CCN2Cc2cccc(C)n2)c1 (configuration not stated) | inactive
74 | O=C1CSC2=NCN(c3ccccc3)CN12 | inactive
75 | COc1ccc(CNC(=O)COC(=O)/C=C/c2ccc(S(=O)(=O)N3CCOCC3)cc2)cc1 | inactive
76 | O=[N+]([O-])c1ccccc1N/N=C1\CCc2ccccc21 | inactive
77 | CCOc1ccc(S(=O)(=O)N2CCCCCC2)c2ccccc12 | inactive
